GRK2 inh = compounds blocking aptamer binding on GRK2 – biochemical, human GRK2, bead flow cytometry, HTS, primary screen; Beta-adrenergic receptor kinase 1 (Homo sapiens), P25098; FAM-aptamer displacement from GRK2; 330,000 compounds, 0.59% hits; inhibition of aptamer binding, % at 10 µM;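 active means inhibition of aptamer binding above 40%, roughly 3 SD of noise, on plates passing a quality check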;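 further: median bead fluorescence of bound FAM aptamer so fluorescent compounds give negative values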
Target sequence (P25098 whole entry, looked up): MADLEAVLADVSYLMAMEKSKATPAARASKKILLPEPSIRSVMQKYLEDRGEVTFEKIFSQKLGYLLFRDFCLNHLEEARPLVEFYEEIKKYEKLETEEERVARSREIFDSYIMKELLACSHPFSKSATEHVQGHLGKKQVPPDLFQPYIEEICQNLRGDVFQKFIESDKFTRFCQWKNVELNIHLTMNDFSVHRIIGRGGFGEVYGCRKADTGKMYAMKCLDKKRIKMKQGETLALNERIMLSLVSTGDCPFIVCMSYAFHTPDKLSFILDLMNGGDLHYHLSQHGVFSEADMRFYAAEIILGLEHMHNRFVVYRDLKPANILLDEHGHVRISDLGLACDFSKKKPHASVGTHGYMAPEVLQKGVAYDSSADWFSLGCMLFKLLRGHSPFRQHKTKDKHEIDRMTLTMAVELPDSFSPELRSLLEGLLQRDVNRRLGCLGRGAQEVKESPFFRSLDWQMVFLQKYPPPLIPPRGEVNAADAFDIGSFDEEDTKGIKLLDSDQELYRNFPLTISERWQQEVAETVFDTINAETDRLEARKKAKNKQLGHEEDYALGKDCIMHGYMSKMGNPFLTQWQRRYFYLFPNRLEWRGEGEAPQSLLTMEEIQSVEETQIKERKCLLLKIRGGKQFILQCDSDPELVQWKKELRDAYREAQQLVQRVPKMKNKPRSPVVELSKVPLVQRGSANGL
Efflux pump inh = inhibitors of Candida efflux pumps in yeast, primary screen, S. cerevisiae, Nile Red, multiplex; inhibition, % at 10 µM; AID 485275, 2010; 330,000 compounds, 0.44% hits; S. cerevisiae Candida pump triplex;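 active means plate passing quality check with inhibition over a set limit, or well fluorescence over plate mean plus 4 SD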;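 further: Nile Red retained in pooled yeast measured as flow cytometry median fluorescence; 0% = buffer negative control and 100% = Enniatin B positive control; higher means more Nile Red kept so more efflux inhibition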
ATG4B inh = ATG4B protease inhibitors, primary screen, biochemical, fluorescence, uHTS. ATG4B cleavage of LC3-PLA2, NBD-HPC fluorescence, 1 h. inhibition, % at 8.33 µM. 340,000 compounds, 0.51% hits. AID 504462, 2011; in the data active means inhibition above about 40%
Yeast superoxide = reduction of superoxide in aged yeast, primary screen, HTS | S. cerevisiae aged cells, superoxide DHE fluorescence; active compounds read low | superoxide response (% of plate mean), % at 10 µM | 330,000 compounds, 0.18% hits;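 active means superoxide response under a set limit, about three screen SD below normal, cut at about 65% in these data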;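 further: yeast aged for seven days with compound at 30 °C before DHE staining; 100% = average MFI of all compound-treated wells on the plate with controls excluded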
GRK2 inh confirm = GRK2 aptamer-displacing inhibitors, retest, confirmation, biochemical, cherry pick 1, bead flow cytometry; shares compounds with GRK2 inh; bead-bound GRK2, FAM-aptamer displacement; aptamer displacement, % at 10 µM; 2,000 compounds, 4% hits; AID 504451, 2011;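 active means aptamer displacement above 40%, near three times the noise of non-fluorescent compounds, on plates passing quality checks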;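 further: negative values mostly reflect intrinsic compound fluorescence rather than true enhancement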
FAM quench CP1 = aptamer fluorescence quenching in GRK2 counter-screen | shares compounds with GRK2 inh | Carboxyfluorescein RNA aptamer on beads, flow cytometry quenching; active compounds read low | fluorescence response (% of DMSO), % at 10 µM | 2,000 tested, under 10 active;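 active means compounds that quench the bead-bound fluorescent RNA probe, cutting fluorescence to under half of the solvent control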;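 further: counterscreen run without GRK2 so only probe quenching by compound is measured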
GRK2 confirm 2 = GRK2 aptamer-displacing inhibitors, hit retest, confirmation, biochemical, cherry pick 2, bead flow cytometry; 360 tested, under 10 active; shares compounds with GRK2 inh; bead-bound GRK2, FAM-aptamer displacement; inhibition of aptamer binding, % at 10 µM; AID 504782, 2011;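 active means inhibition of aptamer binding above 40%, about triple the noise seen with nonglowing compounds, on plates passing quality control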;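 further: negative values mostly come from compounds that fluoresce themselves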
FAM quench CP2 = aptamer fluorescence quenching in GRK2 counter-screen | carboxyfluorescein RNA aptamer beads, flow cytometry quenching; active compounds read low | 360 tested, under 10 active | shares compounds with GRK2 inh | fluorescence response vs DMSO, % at 10 µM;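 active means response vs DMSO under 50%, meaning signal dropped by over half, treated as fluorescence quencher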;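 further: labelled aptamer on streptavidin beads without GRK2 as a quench counter-screen; 100% = bead fluorescence of DMSO wells and lower means quenching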
Starred values were filed as active, the others as inactive. Most compounds without a hit are left out; they make up all but 1.6% or so of the library.

`Cc1c(OC(C)C(=O)NCc2ccncc2)ccc2c3c(c(=O)oc12)CCC3` (configuration not stated) gave GRK2 inh 0.0, Efflux pump inh 0.0, ATG4B inh 0.9 and Yeast superoxide 90.4.
For COc1cccc(OC)c1C(=O)Nc1ccc(N2CCCC2)cc1 the results were GRK2 inh 100.0*, Efflux pump inh 0.0, ATG4B inh 5.7, Yeast superoxide 109.1, GRK2 inh confirm 3.4 and FAM quench CP1 92.8.
`O=C(Cn1cncn1)N/N=C/c1ccncc1` gave GRK2 inh 2.0, Efflux pump inh 0.1, ATG4B inh 0.4 and Yeast superoxide 93.4.
Screening NC(=O)CSc1cn(CCNC(=O)c2cccs2)c2ccccc12 returned GRK2 inh 0.0, Efflux pump inh 0.3, ATG4B inh 3.1, Yeast superoxide 131.8, GRK2 confirm 2 -17.0 and FAM quench CP2 101.0.
`CC1CCCC(C)N1C(=O)COC(=O)/C=C/c1ccc(Br)o1` (configuration not stated) gave GRK2 inh 43.0*, Efflux pump inh 0.1, ATG4B inh 6.5, Yeast superoxide 131.0, GRK2 inh confirm 6.8 and FAM quench CP1 98.0.
`O=C(O)c1ccc(-n2cccc2/C=C2/NC(=O)N(c3ccccc3)C2=O)cc1` gave GRK2 inh 73.0*, Efflux pump inh 0.0, ATG4B inh 5.3, Yeast superoxide 107.9, GRK2 inh confirm 36.0 and FAM quench CP1 94.4.
COc1cc(C(=O)NCCc2ccc(S(=O)(=O)N3CCCC3)cc2)cc(OC)c1OC was read as GRK2 inh 0.0, Efflux pump inh -0.1, ATG4B inh -6.7 and Yeast superoxide 99.1.
CC1CCN(C(=O)COC(=O)c2ccc3c(c2)C(=O)N(Cc2ccco2)C3=O)CC1 was read as ATG4B inh -2.3.
For CC(C)c1onc(C(=O)N(C)C2CCCCC2)c1[N+](=O)[O-] the results were GRK2 inh 54.0*, Efflux pump inh 0.4, ATG4B inh -7.9, Yeast superoxide 123.1, GRK2 inh confirm 2.0 and FAM quench CP1 100.6.
Cc1oc(/C=N/NC(=O)CC2(C)OCCO2)cc1Br was read as GRK2 inh 35.0, Efflux pump inh 0.1, ATG4B inh 1.2, Yeast superoxide 102.1, GRK2 inh confirm 0.5 and FAM quench CP1 98.6.
Screening CCc1cccc(NC(=O)CCNS(=O)(=O)c2ccc3c(c2)oc(=O)n3C)c1 returned GRK2 inh 4.0, Efflux pump inh 0.2, ATG4B inh 2.4 and Yeast superoxide 82.0.
Screening COc1cc(C2OCC3C(c4ccc(OC5OC(CO)C(O)C(O)C5O)c(OC)c4)OCC23)ccc1O (configuration not stated) returned GRK2 inh 0.0, Efflux pump inh -0.1, ATG4B inh -20.5, Yeast superoxide 100.4, GRK2 inh confirm 0.5 and FAM quench CP1 98.2.
Screening CC12CCC(c3n[nH]c(=S)nc31)C2(C)C (configuration not stated) returned GRK2 inh 73.0*, Efflux pump inh 0.8, ATG4B inh -8.0, Yeast superoxide 69.0, GRK2 confirm 2 9.4 and FAM quench CP2 98.0.
CC(=O)Nc1sc(N/N=C\c2ccc(O)cc2)nc1-c1cccs1 was read as GRK2 inh 81.0*, Efflux pump inh 0.0, ATG4B inh -8.2, Yeast superoxide 101.3, GRK2 inh confirm 0.8 and FAM quench CP1 106.0.
Screening Cc1ccc(C(=O)NCCCNCCCNC(=O)c2ccc(C)nc2)cn1 returned GRK2 inh 45.0*, Efflux pump inh 0.0, ATG4B inh 2.2, Yeast superoxide 81.3, GRK2 inh confirm 0.3 and FAM quench CP1 97.5.
Screening CC1Sc2ccc(S(=O)(=O)CCC(=O)N3CCc4ccccc43)cc2NC1=O (configuration not stated) returned GRK2 inh 0.0, Efflux pump inh 0.2, ATG4B inh -10.4, Yeast superoxide 85.7, GRK2 confirm 2 -28.1 and FAM quench CP2 99.0.
CCCCSCCCNC(=O)c1ccc2c(c1)N(CC)C(=O)c1ccccc1S2=O (configuration not stated) was read as GRK2 inh 47.0*, Efflux pump inh -0.1, ATG4B inh -0.9, Yeast superoxide 72.8, GRK2 confirm 2 9.4 and FAM quench CP2 100.0.
For COCCOC(=O)C1=C(C)N=C2SCCC(=O)N2C1c1cccs1 (configuration not stated) the results were GRK2 inh 81.0*, Efflux pump inh 0.0, ATG4B inh -5.0, Yeast superoxide 97.3, GRK2 inh confirm -1.1 and FAM quench CP1 95.7.
`CC(C)=C1C2CCC1C1C(=O)N(c3ccc4c(c3)OCO4)C(=O)C21` (configuration not stated) gave GRK2 inh 48.0*, Efflux pump inh 0.2, ATG4B inh 0.6, Yeast superoxide 112.0, GRK2 confirm 2 -42.1 and FAM quench CP2 101.0.
For CCCCCn1c(CN2CCCCC2CC)nc2c1c(=O)n(C)c(=O)n2C (configuration not stated) the results were GRK2 inh 0.0, Efflux pump inh -0.1, ATG4B inh -7.3, Yeast superoxide 93.0, GRK2 inh confirm -0.1 and FAM quench CP1 100.7.
For COc1ccc(Cc2nnc(SC)[nH]c2=O)cc1OC the results were GRK2 inh 51.0*, Efflux pump inh 0.0, ATG4B inh -7.4, Yeast superoxide 95.8, GRK2 inh confirm -1.3 and FAM quench CP1 98.2.
For COc1ccc(-c2nc(C#N)c(NCCc3ccccc3)o2)cc1 the results were GRK2 inh 0.0, Efflux pump inh -0.1, ATG4B inh 1.2 and Yeast superoxide 90.7.
CCOC(=O)C1CCN(C(=O)COC(=O)c2c(C)c(CC)nc3ccccc23)CC1 was read as GRK2 inh 1.0, Efflux pump inh -0.1, ATG4B inh -17.4 and Yeast superoxide 103.5.
O=C(CCCn1cc([N+](=O)[O-])cn1)Nc1cccnc1 was read as GRK2 inh 0.0, Efflux pump inh -0.2, ATG4B inh -3.6 and Yeast superoxide 95.0.
`O=C(O)/C=C/C(=O)Nc1ccc(Cc2ccc(NC(=O)/C=C/C(=O)O)cc2)cc1` gave GRK2 inh 40.0, Efflux pump inh -0.1, ATG4B inh -2.0, Yeast superoxide 94.1, GRK2 inh confirm 1.1 and FAM quench CP1 93.8.
`COc1ccc(CCN2CC(C(=O)NCc3ccc(F)cc3)CC2=O)cc1OC` (configuration not stated) gave GRK2 inh 6.0, Efflux pump inh 0.1, ATG4B inh -3.9 and Yeast superoxide 86.7.
`C[n+]1c(/C=C/c2ccc(O)cc2)ccc2ccccc21` gave GRK2 inh 0.0, Efflux pump inh 0.3, ATG4B inh 7.5 and Yeast superoxide 92.3.

From PubChem BioAssay
